PubChem BioAssay (NCATS)
Records with an inconclusive call do not appear. Unmarked numbers belong to inactive results. The source made the active and inactive calls. Calls come from the whole dose curve; as a rule, active = well fitted curve in the direction sought with a large enough effect; inconclusive = small, poorly fitted or top-dose-only effect, or another doubt; inactive = no such curve, though single readings can be large; an effect the other way counts as inactive or inconclusive.
% is set by controls: 0 for no effect and ±100 for the full control effect.

Molecular target: Dual specificity protein kinase CLK4 (Homo sapiens) (UniProt Q9HAZ1)
Sequence (Q9HAZ1 whole entry, looked up): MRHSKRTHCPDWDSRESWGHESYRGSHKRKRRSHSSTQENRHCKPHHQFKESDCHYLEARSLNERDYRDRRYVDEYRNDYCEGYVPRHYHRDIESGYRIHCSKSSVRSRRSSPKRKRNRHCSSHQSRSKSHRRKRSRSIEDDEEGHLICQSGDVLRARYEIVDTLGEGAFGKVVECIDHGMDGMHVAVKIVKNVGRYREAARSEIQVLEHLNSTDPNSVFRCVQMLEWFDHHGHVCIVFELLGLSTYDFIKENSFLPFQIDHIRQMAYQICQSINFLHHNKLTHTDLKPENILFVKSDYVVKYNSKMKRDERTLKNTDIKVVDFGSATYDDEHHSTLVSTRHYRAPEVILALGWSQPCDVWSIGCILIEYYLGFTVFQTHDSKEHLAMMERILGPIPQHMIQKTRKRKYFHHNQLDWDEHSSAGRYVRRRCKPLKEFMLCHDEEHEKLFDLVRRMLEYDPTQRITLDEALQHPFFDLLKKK
Assay: qHTS Assay for Inhibitors of CDC-like Kinase 4 (ADP-FP Assay) (AID 1795);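 note: recombinant human CLK4 phosphorylating RS repeat peptide at 1 µM ATP; nearly all actives have a fitted effect of over 60% in size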
Settings: Transcreener ADP fluorescence polarization; series mostly up to 50 µM; activity change, negative = inhibition: at the top concentration
How it was run: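 Kinase activity was followed as ADP output, converted from fluorescence polarization with a calibration curve. Reactions ran one hour at low ATP (1 uM) with RS peptide substrate.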
With c1csc(CNc2ccnc(-c3ccoc3)n2)c1 the “activity change, negative = inhibition” value was -13.2%.
With Cc1ccccc1-c1nccc(NCCN2CCOCC2)n1 the “activity change, negative = inhibition” value was -1.23%.
With COc1cccc(-c2cncnc2N(C)Cc2ccco2)c1 the “activity change, negative = inhibition” value was 1.15%.
With CN(C)C(=O)c1ccc(-c2cncnc2NCCc2cnc[nH]2)cc1 the “activity change, negative = inhibition” value was -13.1%.
For Cc1cnc(CNc2ccnc(-c3ccccc3C(F)(F)F)n2)cn1, the “activity change, negative = inhibition” value was 8.21%.
For FC(F)(F)c1ccccc1-c1nccc(NCc2cccs2)n1, the “activity change, negative = inhibition” value was 6.38%.
With Cn1c(=O)c(-c2ccccc2)nc2cncnc21 the “activity change, negative = inhibition” value was -8.81%.
With CN(C)Cc1ccccc1-c1nc(N(C)C)c2ccccc2n1 the “activity change, negative = inhibition” value was 5.97%.
In the case of CCNc1ncc2nc(C)c(=O)n(CCC#N)c2n1, the “activity change, negative = inhibition” value is reported as -0.613%.
In the case of FC(F)(F)c1ccccc1-c1ccc2ncnc(NCc3cccnc3)c2c1, the “activity change, negative = inhibition” value is reported as -19.5%.
With COc1ccc(-n2c(=O)c(-c3cccs3)nc3cnc(N(C)C)nc32)cc1 the “activity change, negative = inhibition” value was 5.28%.
In the case of O=c1cnc2cncnc2n1Cc1ccccc1Cl, the “activity change, negative = inhibition” value is reported as -9.33%.
In the case of Cc1ccccc1-c1cc(Nc2ccccc2)ncn1, the “activity change, negative = inhibition” value is reported as -8.05%.
With COc1ncc2nc(-c3ccccc3)c(=O)n(-c3ccccc3)c2n1 the “activity change, negative = inhibition” value was 3.29%.
For Cc1noc(C)c1-c1cncnc1NCc1ccccc1, the “activity change, negative = inhibition” value was 3.29%.
In the case of FC(F)(F)c1ccccc1-c1nc(NCCN2CCOCC2)c2ccccc2n1, the “activity change, negative = inhibition” value is reported as 3.11%.

Molecular target: Ubiquitin carboxyl-terminal hydrolase 1 (Homo sapiens) (UniProt O94782)
Sequence (O94782 whole entry, looked up): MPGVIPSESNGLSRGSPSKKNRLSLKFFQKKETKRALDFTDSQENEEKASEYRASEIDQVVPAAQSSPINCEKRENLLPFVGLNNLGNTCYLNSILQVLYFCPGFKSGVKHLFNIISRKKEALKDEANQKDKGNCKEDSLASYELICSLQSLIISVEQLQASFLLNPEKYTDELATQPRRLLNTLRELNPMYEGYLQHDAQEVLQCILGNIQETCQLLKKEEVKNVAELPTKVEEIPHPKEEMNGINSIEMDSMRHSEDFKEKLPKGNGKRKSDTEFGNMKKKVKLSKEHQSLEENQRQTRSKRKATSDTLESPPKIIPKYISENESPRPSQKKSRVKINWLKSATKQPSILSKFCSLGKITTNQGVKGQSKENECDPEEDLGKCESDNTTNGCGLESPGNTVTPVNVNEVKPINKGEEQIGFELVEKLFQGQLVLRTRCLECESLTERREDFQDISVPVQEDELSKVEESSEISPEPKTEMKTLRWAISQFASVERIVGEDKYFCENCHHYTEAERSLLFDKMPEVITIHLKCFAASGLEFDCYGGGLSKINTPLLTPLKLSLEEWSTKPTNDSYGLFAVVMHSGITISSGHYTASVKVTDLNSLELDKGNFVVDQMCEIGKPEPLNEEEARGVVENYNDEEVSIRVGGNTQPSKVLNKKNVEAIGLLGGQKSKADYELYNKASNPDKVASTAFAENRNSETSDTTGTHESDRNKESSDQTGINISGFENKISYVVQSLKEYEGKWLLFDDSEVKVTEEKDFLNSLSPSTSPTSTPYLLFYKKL
Assay: Inhibitors of USP1/UAF1: Pilot qHTS (AID 504865); note: nearly all actives have a fitted effect of over 35% in size; note: potency is the fitted concentration of half-maximal effect;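 for activity change, negative = inhibition: rhodamine fluorescence freed from ubiquitin-rhodamine substrate followed over time; top concentration of the series differs between compounds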
Settings: purified USP1/UAF1, Ub-rhodamine cleavage fluorescence; series mostly up to 54.9 µM; activity change, negative = inhibition: at the top concentration
How it was run: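 Enzyme-free wells gave the negative control, while test wells held 1nM USP1/UAF1 preincubated with compound for 15 min at room temperature. Ub-Rho at 150nM final started the reaction, and fluorescence at 480/540 nm was recorded kinetically.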
For Cc1noc(C)c1-c1nccc(N2CCOCC2)n1, the “activity change, negative = inhibition” value was -22.8%.
With CNc1nc(-c2ccc3c(c2)OCO3)nc2ccccc12 the “activity change, negative = inhibition” value was -15.2%.
With O=c1c(-c2ccccc2)nc2cnc(Nc3ccccc3)nc2n1Cc1cccs1 the “activity change, negative = inhibition” value was -13.8%.
For c1csc(CNc2ccnc(-c3ccoc3)n2)c1, the “activity change, negative = inhibition” value was -19.4%.
For Cc1ccccc1-c1nccc(NCCN2CCOCC2)n1, the “activity change, negative = inhibition” value was -18.5%.
In the case of CCNc1ncc2nc(-c3ccc(OC)cc3)c(=O)n(C[C@H]3CCCO3)c2n1, the “activity change, negative = inhibition” value is reported as -7.87%.
For CC(=O)NCCNc1nc(-c2cccnc2)nc2ccccc12, the “activity change, negative = inhibition” value was -11.9%.
In the case of Cc1cccc(CNc2cc(-c3c(C)noc3C)ncn2)c1, the “activity change, negative = inhibition” value is reported as -15.1%.
In the case of CCNc1ncc2ncc(=O)n(CCOC)c2n1, the “activity change, negative = inhibition” value is reported as -3.45%.
With CCNc1ncc2nc(-c3ccccc3)c(=O)n(Cc3cccs3)c2n1 the “activity change, negative = inhibition” value was -8.95%.
For COCCNc1nc(-c2ccccc2Cl)nc2ccccc12, the “activity change, negative = inhibition” value was -13.7%.
With COc1cccc(-c2cncnc2N(C)Cc2ccco2)c1 the “activity change, negative = inhibition” value was -8.4%.
For CN(C)C(=O)c1ccc(-c2cncnc2NCCc2cnc[nH]2)cc1, the “activity change, negative = inhibition” value was -5.92%.
In the case of Cc1cnc(CNc2ccnc(-c3ccccc3C(F)(F)F)n2)cn1, the “activity change, negative = inhibition” value is reported as -9.73%.
In the case of FC(F)(F)c1ccccc1-c1nccc(NCc2cccs2)n1, the Potency is reported as 11.2 µM (active).
With c1cncc(-c2cncnc2NC2CCNCC2)c1 the “activity change, negative = inhibition” value was -12%.
With c1ccc(Nc2cc(-c3ccoc3)ncn2)cc1 the “activity change, negative = inhibition” value was -13.7%.
In the case of Cn1c(=O)c(-c2ccccc2)nc2cncnc21, the “activity change, negative = inhibition” value is reported as -6.84%.
In the case of CN(C)Cc1ccccc1-c1nc(N(C)C)c2ccccc2n1, the “activity change, negative = inhibition” value is reported as -4.7%.
With CN(C)c1ncc2nc(-c3ccc(F)cc3)c(=O)n(C)c2n1 the “activity change, negative = inhibition” value was -9.9%.
With O=c1cnc2cnc(Oc3cccc(Cl)c3)nc2n1C[C@H]1CCCO1 the “activity change, negative = inhibition” value was -8.47%.
With CCNc1ncc2nc(-c3ccc(F)cc3)c(=O)n(CCOC)c2n1 the “activity change, negative = inhibition” value was -8.19%.
For CCNc1ncc2nc(C)c(=O)n(CCC#N)c2n1, the “activity change, negative = inhibition” value was -9.86%.
With FC(F)(F)c1ccccc1-c1ccc2ncnc(NCc3cccnc3)c2c1 the “activity change, negative = inhibition” value was -12.7%.
In the case of CCNc1ncc2nc(-c3cccs3)c(=O)n(C)c2n1, the “activity change, negative = inhibition” value is reported as -12.8%.
In the case of COc1ccc(CNc2ncnc3ccc(-c4cccnc4)cc23)c(OC)c1, the “activity change, negative = inhibition” value is reported as -14.6%.
In the case of c1csc(CNc2ncnc3ccc(-c4ccoc4)cc23)c1, the “activity change, negative = inhibition” value is reported as -26%.
For Cc1noc(C)c1-c1ccc2ncnc(N3CCN(C)CC3)c2c1, the “activity change, negative = inhibition” value was -8.16%.
In the case of Cc1ccccc1-c1cc(Nc2ccccc2)ncn1, the “activity change, negative = inhibition” value is reported as -20%.
With COc1ncc2nc(-c3ccccc3)c(=O)n(-c3ccccc3)c2n1 the “activity change, negative = inhibition” value was -9.73%.
In the case of COc1ncc2nc(-c3ccc(F)cc3)c(=O)n(-c3ccccc3)c2n1, the “activity change, negative = inhibition” value is reported as -8.73%.
For CN1CCN(c2ncc3ncc(=O)n(CCC#N)c3n2)CC1, the “activity change, negative = inhibition” value was -10.3%.
In the case of Cc1noc(C)c1-c1cncnc1NCc1ccccc1, the “activity change, negative = inhibition” value is reported as -4.28%.
For COc1cccc(Cn2c(=O)c(-c3ccc(F)cc3)nc3cnc(N(C)C)nc32)c1, the “activity change, negative = inhibition” value was -8.77%.
With COCCNc1ncnc2ccc(-c3cccc(OC)c3)cc12 the “activity change, negative = inhibition” value was -13.2%.
With FC(F)(F)c1ccccc1-c1nc(NCCN2CCOCC2)c2ccccc2n1 the “activity change, negative = inhibition” value was -21%.

Test system: not listed separately
Assay: Primary qHTS for small molecule stabilizers of the endoplasmic reticulum resident proteome: Secreted ER Calcium Modulated Protein (SERCaMP) assay (AID 1508630)
Settings: SH-SY5Y GLuc-SERCaMP (Gaussia luciferase released on ER calcium loss) secretion, thapsigargin, luminescence; series mostly up to 38.4 µM; activity change, negative = inhibition: at the top concentration
How it was run: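 The SH-SY5Y reporter protocol was run at 3 concentrations up to 38.3 uM (primary) or 11 concentrations (follow-up): 16 h compound, 100 nM thapsigargin for 4 h, then extracellular luciferase luminescence.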
In the case of Cc1noc(C)c1-c1nccc(N2CCOCC2)n1, the “activity change, negative = inhibition” value is reported as 0.213%.
In the case of CNc1nc(-c2ccc3c(c2)OCO3)nc2ccccc12, the “activity change, negative = inhibition” value is reported as -11.9%.
In the case of O=c1c(-c2ccccc2)nc2cnc(Nc3ccccc3)nc2n1Cc1cccs1, the “activity change, negative = inhibition” value is reported as 11.2%.
In the case of c1csc(CNc2ccnc(-c3ccoc3)n2)c1, the “activity change, negative = inhibition” value is reported as 1.37%.
In the case of Cc1ccccc1-c1nccc(NCCN2CCOCC2)n1, the “activity change, negative = inhibition” value is reported as 2.86%.
With CCNc1ncc2nc(-c3ccc(OC)cc3)c(=O)n(C[C@H]3CCCO3)c2n1 the “activity change, negative = inhibition” value was -0.653%.
With CC(=O)NCCNc1nc(-c2cccnc2)nc2ccccc12 the “activity change, negative = inhibition” value was 31.6%.
In the case of Cc1cccc(CNc2cc(-c3c(C)noc3C)ncn2)c1, the “activity change, negative = inhibition” value is reported as 15.8%.
For CCNc1ncc2ncc(=O)n(CCOC)c2n1, the “activity change, negative = inhibition” value was -2.6%.
In the case of CCNc1ncc2nc(-c3ccccc3)c(=O)n(Cc3cccs3)c2n1, the “activity change, negative = inhibition” value is reported as 9.65%.
With COCCNc1nc(-c2ccccc2Cl)nc2ccccc12 the “activity change, negative = inhibition” value was -4.04%.
With COc1cccc(-c2cncnc2N(C)Cc2ccco2)c1 the “activity change, negative = inhibition” value was 28%.
With CN(C)C(=O)c1ccc(-c2cncnc2NCCc2cnc[nH]2)cc1 the “activity change, negative = inhibition” value was -6.01%.
For Cc1cnc(CNc2ccnc(-c3ccccc3C(F)(F)F)n2)cn1, the “activity change, negative = inhibition” value was 41.4%.
With FC(F)(F)c1ccccc1-c1nccc(NCc2cccs2)n1 the “activity change, negative = inhibition” value was -4.92%.
In the case of c1cncc(-c2cncnc2NC2CCNCC2)c1, the “activity change, negative = inhibition” value is reported as -1.7%.
In the case of c1ccc(Nc2cc(-c3ccoc3)ncn2)cc1, the “activity change, negative = inhibition” value is reported as 12.4%.
For Cn1c(=O)c(-c2ccccc2)nc2cncnc21, the “activity change, negative = inhibition” value was -10.3%.
With CN(C)Cc1ccccc1-c1nc(N(C)C)c2ccccc2n1 the “activity change, negative = inhibition” value was -4.79%.
For CN(C)c1ncc2nc(-c3ccc(F)cc3)c(=O)n(C)c2n1, the “activity change, negative = inhibition” value was -5.84%.
In the case of O=c1cnc2cnc(Oc3cccc(Cl)c3)nc2n1C[C@H]1CCCO1, the “activity change, negative = inhibition” value is reported as -12.1%.
In the case of O=c1c(-c2cc(F)cc(F)c2)nc2cnc(Nc3ccccc3)nc2n1C[C@H]1CCCO1, the “activity change, negative = inhibition” value is reported as -18.9%.
For CCNc1ncc2nc(-c3ccc(F)cc3)c(=O)n(CCOC)c2n1, the “activity change, negative = inhibition” value was -11.2%.
For CCNc1ncc2nc(C)c(=O)n(CCC#N)c2n1, the “activity change, negative = inhibition” value was -20.9%.
For FC(F)(F)c1ccccc1-c1ccc2ncnc(NCc3cccnc3)c2c1, the “activity change, negative = inhibition” value was -18%.
For CCNc1ncc2nc(-c3cccs3)c(=O)n(C)c2n1, the “activity change, negative = inhibition” value was -4.71%.
With COc1ccc(CNc2ncnc3ccc(-c4cccnc4)cc23)c(OC)c1 the “activity change, negative = inhibition” value was -27.4%.
In the case of COc1ccc(-n2c(=O)cnc3cnc(OC)nc32)cc1, the “activity change, negative = inhibition” value is reported as -8.81%.
For c1csc(CNc2ncnc3ccc(-c4ccoc4)cc23)c1, the “activity change, negative = inhibition” value was -12.1%.
With Cc1noc(C)c1-c1ccc2ncnc(N3CCN(C)CC3)c2c1 the “activity change, negative = inhibition” value was -11.8%.
In the case of COc1ccc(-n2c(=O)c(-c3cccs3)nc3cnc(N(C)C)nc32)cc1, the “activity change, negative = inhibition” value is reported as 16.8%.
With O=c1cnc2cncnc2n1Cc1ccccc1Cl the “activity change, negative = inhibition” value was 83.9%.
With Cc1ccccc1-c1cc(Nc2ccccc2)ncn1 the “activity change, negative = inhibition” value was 5.24%.
For COc1ncc2nc(-c3ccccc3)c(=O)n(-c3ccccc3)c2n1, the “activity change, negative = inhibition” value was -23.5%.
For COc1ncc2nc(-c3ccc(F)cc3)c(=O)n(-c3ccccc3)c2n1, the “activity change, negative = inhibition” value was 9.7%.
For CN1CCN(c2ncc3ncc(=O)n(CCC#N)c3n2)CC1, the “activity change, negative = inhibition” value was 2.48%.
In the case of Cc1noc(C)c1-c1cncnc1NCc1ccccc1, the “activity change, negative = inhibition” value is reported as 28.2%.
With COc1cccc(Cn2c(=O)c(-c3ccc(F)cc3)nc3cnc(N(C)C)nc32)c1 the “activity change, negative = inhibition” value was 1.1%.
For COCCNc1ncnc2ccc(-c3cccc(OC)c3)cc12, the “activity change, negative = inhibition” value was -18.2%.
With FC(F)(F)c1ccccc1-c1nc(NCCN2CCOCC2)c2ccccc2n1 the “activity change, negative = inhibition” value was -25%.
